Assay outcomes (PubChem)
TDP1 cell noCPT – qHTS for Inhibitors of human tyrosyl-DNA phosphodiesterase 1 (TDP1): qHTS in cells in absence of CPT. DT40 Tdp1-/- hTDP1 cells, no CPT, ATP luminescence, 48 h. Potency, µM (titrated, usually from 46.2 µM), most hits filed as inhibitors. 420,000 compounds, 15% hits. AID 686978, 2013; also: nearly all actives have a fitted effect of over 55% in size
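A cellular qHTS used chicken DT40 cells lacking endogenous Tdp1 but carrying stably transfected human TDP1. Compounds were applied without camptothecin, and cell growth kinetics were judged by ATP-dependent luminescence after ≥48 hr.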
TGFb inhibitor – TGF-b pathway inhibition | Potency, µM (doses to about 46.1 µM), actives largely listed as inhibitors | 410,000 compounds, 1.2% hits | HepG2 CAGA-GFP TGF-b/SMAD3 reporter, GFP fluorescence, 18 h; TGF-beta stimulated, 500 pg/mL final | AID 588855; also: nearly all actives have a fitted effect of over 65% in size
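Inhibition was scored as loss of TGF-beta-induced (500 pg/mL final, 18 hours, 37 degrees C) GFP in HEPG2 cells carrying a CAGA-GFP reporter, in DMEM with 1% FBS. Well GFP was summed per cell; Activity was normalised to unstimulated and stimulated DMSO wells, then concentration-response fitting.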
DT40 TDP1 CPT – growth inhibition of DT40 Tdp1-/-;hTDP1 cells with camptothecin (screen for TDP1 inhibitors) | chicken DT40 Tdp1-/-;hTDP1 cells + 20 nM CPT, ATP luminescence, 48 h | Potency, µM (titrated, usually from 46.2 µM), most hits filed as inhibitors | 420,000 compounds, 12% hits | AID 686979; also: nearly all actives have a fitted effect of over 55% in size
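Chicken DT40 Tdp1-/- cells complemented with human TDP1, 400 cells/well, exposed to compounds plus 20 nM camptothecin for at least 48 h at 37 C; viability read as ATP content by CellTiter-Glo luminescence.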
HT1080-NT tox – kills 2HG-producing HT-1080-NT fibrosarcoma cells; HT-1080-NT fibrosarcoma viability, CellTiter-Glo ATP luminescence, 48 h; Potency, µM (top dose mostly 46.1 µM), actives largely listed as cytotoxic; 360,000 compounds, 1.6% hits; AID 686970;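 also: NT is the 2HG producing partner of a matched IDH1 knockdown line; nearly all actives have a fitted effect of over 55% in size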
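Toxicity toward the 2HG-producing NT line was scored as %Activity, normalised to DMSO and no-cell wells, from CellTiter-Glo luminescence after 48 hours' treatment.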
HepG2 tox – kills HepG2 cells in TGF-b inhibitor counter-screen; HepG2 CAGA-GFP viability, ATP luminescence, 18 h; Potency, µM (series often up to 46.1 µM), most hits filed as cytotoxic; 410,000 compounds, 0.76% hits; AID 588856
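HepG2 CAGA-GFP cells (1000/well, DMEM with 1% FBS) received compound, then TGF-beta at 500 pg/mL final, and were incubated 18 hours at 37 degrees C. Viability was read by CellTiter-Glo luminescence. Media-only wells were set as complete cell-killing and DMSO as no toxicity.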
HT1080 IDH1KD tx – HT-1080 IDH1 knockdown cell toxicity (counter line); HT-1080 IDH1 knockdown viability, ATP luminescence, 48 h; Potency, µM (doses to about 46.1 µM), hits mostly cytotoxic; 360,000 compounds, 2% hits; AID 686971
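Luminescent ATP read-out (CellTiter-Glo, 10 min at room temperature) after 48 h compound exposure at 37 °C gave viability of IDH1-knockdown HT-1080 cells. Activity was normalised to DMSO and cell-free wells, then fitted as concentration-response curves.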
Large screens that a line does not name were inactive. A selection: hits, their analogues and other compounds. The true share with any hit is near 17%. Calls follow the shape of the dose curve; as a rule, active = well fitted curve in the direction sought with a large enough effect; inconclusive = small, poorly fitted or top-dose-only effect, or another doubt; inactive = no such curve, though single readings can be large; an effect the other way counts as inactive or inconclusive.

CC(C)NC1=C(Cl)C(=O)c2ccccc2C1=O	TDP1 cell noCPT inconclusive, TGFb inhibitor 10µM, DT40 TDP1 CPT 18.4µM, HT1080-NT tox inconclusive, HepG2 tox 8.91µM, HT1080 IDH1KD tx 7.08µM
O=C(NC1CCCC1)C(c1ccc(F)cc1)N1CCC(O)(c2ccc(Cl)cc2)CC1 (stereo not drawn)	TDP1 cell noCPT inconclusive, DT40 TDP1 CPT inconclusive (no result: TGFb inhibitor, HepG2 tox)
O=C(c1ccccc1-c1ccccc1)N1CCN(c2ccccn2)CC1	TDP1 cell noCPT 2.59µM, DT40 TDP1 CPT 3.26µM, HT1080-NT tox 5.8µM, HT1080 IDH1KD tx 6.51µM
Cc1ccc(N(CC(=O)N2CCCCCC2)S(C)(=O)=O)cc1	none
COc1nc2ccc(C)cc2cc1-c1noc(-c2ccccc2)n1	TDP1 cell noCPT inconclusive
CN1CCN(C(c2ccc(Br)cc2)c2cc(Cl)c3cccnc3c2O)CC1 (stereo not drawn)	TDP1 cell noCPT 15µM, TGFb inhibitor inconclusive, DT40 TDP1 CPT 16µM, HT1080-NT tox inconclusive, HT1080 IDH1KD tx inconclusive
Cc1cc(/C([O-])=C(/C(=S)Nc2ccc(F)cc2)[n+]2ccccc2)c(C)n1-c1ccc(F)cc1	none (no result: TDP1 cell noCPT, DT40 TDP1 CPT)
CCC(C)N(NC(C)=O)c1nc(Cl)nc(NC(C)(C)C)n1 (stereo not drawn)	none
Cc1nc2c(-c3ccccc3)c(C)nn2c(C)c1CCC(=O)NC(C)CCc1ccco1 (stereo not drawn)	TDP1 cell noCPT 9.2µM, DT40 TDP1 CPT 12µM
CCOC(=O)CC(=O)CSc1ccc2nnc(-c3cccc(F)c3)n2n1	HT1080 IDH1KD tx inconclusive
Cc1cccc(NC(=O)c2c([N+](=O)[O-])cnn2C)c1	none
COc1cccc(-c2nc(NCCNC(C)=O)c3ccccc3n2)c1	none (no result: TGFb inhibitor, HT1080-NT tox, HepG2 tox, HT1080 IDH1KD tx)
CC(=O)N1c2ccc(S(=O)(=O)N3CCCC(C(=O)N4CCC(C)CC4)C3)cc2CC1C (stereo not drawn)	TDP1 cell noCPT 16.4µM, DT40 TDP1 CPT 20.6µM
COc1ccc(C(=O)COC(=O)C(CCSC)NC(=O)COc2ccccc2)cc1 (stereo not drawn)	none
CC(C)c1ccc(C(=O)C[N+]2(C)CCOCC2)cc1	none (no result: HT1080-NT tox, HT1080 IDH1KD tx)
NS(=O)(=O)c1ccc(NC(=S)NC2CC2)cc1	none
Clc1ccc2[nH]cc(-c3nnnn3-c3ccccc3)c2c1	TDP1 cell noCPT inconclusive, TGFb inhibitor inconclusive, DT40 TDP1 CPT 21µM, HT1080-NT tox inconclusive, HT1080 IDH1KD tx inconclusive
COC(=O)c1sccc1N(C)S(C)(=O)=O	none
COC(=O)[C@@]12C[C@@H](CC(=O)NCCCN3CCCC3=O)C(=O)N(Cc3ccc4c(c3)OCO4)C1=CCC(C)(C)C2	TDP1 cell noCPT inconclusive, DT40 TDP1 CPT inconclusive (no result: TGFb inhibitor, HepG2 tox)
C[C@@H]1CN([C@@H](C)CO)C(=O)c2cc(Br)cnc2O[C@H]1CN(C)Cc1ccccc1C(=O)O	none
C=CCn1c(SCC(=O)c2ccccc2)nnc1-c1cc2ccccc2o1	TDP1 cell noCPT inconclusive, DT40 TDP1 CPT 23µM
Cc1oc(-c2cc(F)ccc2F)nc1CN(C)Cc1ccc2nccnc2c1	TDP1 cell noCPT 16µM, DT40 TDP1 CPT inconclusive
CCOC(=O)C1CCN(Cc2ccc3ccccc3c2)CC1	none
COC(=O)c1ccc(CSc2ccc3nnc(-c4cccc(F)c4)n3n2)o1	TDP1 cell noCPT 7.31µM, HT1080 IDH1KD tx inconclusive
CC(C)(C)c1nc2ccccc2c2nnc(SCC(=O)NCc3ccco3)n12	TDP1 cell noCPT inconclusive, DT40 TDP1 CPT inconclusive
O=C1/C(=C\c2ccc(O)c(O)c2)SC(=S)N1Cc1ccccc1	TDP1 cell noCPT 18µM, TGFb inhibitor inconclusive, DT40 TDP1 CPT 21µM, HT1080-NT tox inconclusive, HT1080 IDH1KD tx inconclusive
CC1CCCCC1NC(=O)COC(=O)c1ccc2ncsc2c1 (stereo not drawn)	none
CCOc1ccc(C2=Nc3ccccc3C(c3ccc(N4CCOCC4)cc3)=NN2)cc1	TDP1 cell noCPT 13µM, DT40 TDP1 CPT 23µM, HT1080 IDH1KD tx inconclusive
CC(C)NC(=O)C1(C)CCCN1C(=O)c1ccc2c(c1)C(C)(C)CCC2(C)C (stereo not drawn)	TDP1 cell noCPT 3.7µM, DT40 TDP1 CPT 4.6µM
CCOc1ccc(C(=O)N2CCc3ccccc32)cc1OCC	none
